Data from PubChem BioAssay (NCI).
The panel holds about 83,000 compounds, 20% with a hit somewhere; the sample as a whole holds those more often.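 96-well plates, one dose, 48 hours. Percent growth reported; active if below 10.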 A number with no mark means an inactive call. Activity calls are given as the source filed them.

Legend:
Test in all cases: NCI-60 one-dose screen, 48 h (100 = growth as untreated, 0 = no growth, -100 = all killed)
NCI-H23 lung = conditions: 10 µM unless noted
NCI-H226 lung = conditions: 10 µM unless noted
NCI-H322M lung = conditions: 10 µM unless noted
HOP-62 NSCLC = conditions: 10 µM unless noted
NCI-H460 lung = conditions: 10 µM unless noted
HOP-92 NSCLC = conditions: 10 µM unless noted
NCI-H522 lung = conditions: 10 µM unless noted
A549/ATCC NSCLC = conditions: 10 µM unless noted
786-0 renal = conditions: 10 µM unless noted
COLO 205 colon = conditions: 10 µM unless noted
DU-145 prostate = conditions: 10 µM unless noted
MALME-3M melanoma = conditions: 10 µM unless noted
MDA-MB-231 breast = conditions: 10 µM unless noted
RXF 393 renal = conditions: 10 µM unless noted
SF-268 CNS = conditions: 10 µM unless noted
SF-295 CNS = conditions: 10 µM unless noted
SF-539 CNS = conditions: 10 µM unless noted
M14 melanoma = conditions: 10 µM unless noted
K-562 leukemia = conditions: 10 µM unless noted
UACC-257 melanoma = conditions: 10 µM

SMILES	growth (NCI-H23 lung)	growth (NCI-H226 lung)	growth (NCI-H322M lung)	growth (HOP-62 NSCLC)	growth (NCI-H460 lung)	growth (HOP-92 NSCLC)	growth (NCI-H522 lung)	growth (A549/ATCC NSCLC) [%]	growth (786-0 renal)	growth (COLO 205 colon)	growth (DU-145 prostate)	growth (MALME-3M melanoma)	growth (MDA-MB-231 breast)	growth (RXF 393 renal)	growth (SF-268 CNS)	growth (SF-295 CNS)	growth (SF-539 CNS)	growth (M14 melanoma)	growth (K-562 leukemia)	growth (UACC-257 melanoma)
CCNCCCn1c2c(c3cc(OC)c(OC)cc3c1=O)C(=O)c1cc(OC)cnc1-2	21.1%	17.7%	33.2%	-12.2% (active)	0.566% (active)	31.1%	13.4%	34.4	-3.55% (active)	13.4%	19.6%	62.9%	16.3%	13.6%	39.5%	14.8%	-7.15% (active)	13.9%		
Cc1ccc(NC(=O)c2ccc(CN3CCN(C)CC3)c(I)c2)cc1Oc1ccc(-c2[nH]nc3ncnc(N)c23)cc1	87.9%	91.8%	89.8%	105%	90.4%		46.6%	66.1	-74.7% (active)	53%	99.6%	-72.7% (active)	39.3%	44.9%	90.3%	78.4%	67.5%		1.61% (active)	-46.4% (active)
Fc1ccccc1/C=C(/C1=NCCN1)n1cnc2ccccc21	96%	83.2%	90%	106%	104%	73.7%	94.3%		99%	123%	97.2%	91%	93.4%	84.1%	90.9%	100%	95.6%	95.1%	94.1%	96.9%
CCCCOc1ccc(S(=O)(=O)N2CCN(c3nccc(N4CCOCC4)n3)CC2)cc1	44.2%	58.3%	45.1%	88.9%	16%	14.3%	81%		39.1%	77.3%	20.3%	97.6%	21.5%	52.3%	13.3%	-40.2% (active)	65.3%	18.6%	50.8%	12%
COC[C@@]1(C)CC[C@]2(C)CC[C@]3(C)C(=CC[C@@H]4[C@@]5(C)CCCNC(C)(C)[C@@H]5CC[C@]43C)C2C1 (stereo not given in full)	75.4%	81.3%	89.4%	83.9%	29.8%	73%	76.7%		59.1%	22%	73.6%	56.7%	77.7%	72.2%	77.1%	3.52% (active)	62.7%	50.1%	6.79% (active)	60%
CCOC(=O)C1=C(C)N=C2Sc3ccccc3N2C1c1ccccc1 (stereo not given)	85.2%	89.2%	86.8%	101%	91.2%	75.4%	73.9%		87.7%	96%	98.2%	102%	83.2%	109%	101%	98.3%	90.3%	89.5%	72.8%	92.6%
COc1ccc([C@H]2[C@H](O)C(=O)N2c2cc(OC)c(OC)c(OC)c2)cc1O	31.2%	19.6%	51.4%	18.9%	2.08% (active)	-8.12% (active)	-38% (active)	19.8	17.4%	-73% (active)	17.4%	59.7%	28.3%	21.3%	50.1%	2.84% (active)	-16.3% (active)	7.13% (active)		
CC1(COc2ccc3ncc(C#Cc4cncc(C(=O)Nc5cc(C(C)(C)C)on5)c4)n3n2)COC1	28.7%	18.8%	60.4%	29.1%	23.3%	-22.6% (active)	56.9%		52.3%	61.9%	53.5%	30.2%	30.7%	-2.4% (active)	53.9%	22.6%	20.2%	28.7%	16.2%	79.9%
O=C(Nc1ccc(-c2nc(-c3cccc(O)c3)c(-c3ccnc(Br)c3)[nH]2)cc1)c1ccccc1	10.5%	51.4%	37.3%	2.99% (active)	11.1%	6.58% (active)	11.3%		-10.2% (active)	21%	35.5%	16.9%	30.2%	-37.1% (active)	29.2%	-56.4% (active)	16.6%	22.6%	1.18% (active)	45.8%
Cc1ccc(-c2csc(N/N=C/c3nc4ccccc4n3C3CC3)n2)cc1	82.9%	64.2%	91.5%	74.9%	84.4%	92.8%	-72.4% (active)		108%	8.64% (active)	105%	-72.9% (active)	80.4%	71.6%	80.1%	96.8%	66%	89%	-55.8% (active)	79.7%
O=C1c2c(c3c4cccnc4[nH]c3c3ccc4ccccc4c23)C(=O)N1CCN1CCOCC1	45.3%	71.5%	84.5%	47.6%	10.6%	80.7%	60.5%		77.9%	66.8%	59.9%	64.4%	86.8%	92.8%	58.7%	51.4%	55.6%	47.4%	37.2%	84.1%
O=C1[C@H]2Cc3c([nH]c4ccccc34)[C@@H](c3ccc(Cl)cc3)N2C(=O)CN1C1CCN(Cc2c(Cl)cccc2Cl)CC1	27.7%	81.6%	103%	84.9%	86%	21.5%	74.6%		-64% (active)	103%	90.4%	65.8%	53%	109%	85.6%	73%	77.7%	84.5%	81.6%	102%
COc1ccc(S(=O)(=O)NCCCNc2nccc(-n3cnc4ccccc43)n2)cc1	91.9%	73.2%	104%	94.9%	97.3%		81.1%	106	95.9%	108%	100%	107%	84.1%	80.6%	91.6%	90.5%	83.9%		78.8%	100%
O=C(Nc1cccc(-c2nc(-c3ccc(NC(=O)c4cccs4)cc3Cl)no2)c1)Nc1ccc(NC(=O)C2CC2)c(C(F)(F)F)c1	-49.8% (active)	-46.4% (active)	-5.29% (active)	-44% (active)	-56.9% (active)	-40% (active)	-34.5% (active)		-30.7% (active)	-51.7% (active)	-13.4% (active)	-80.6% (active)	-58.2% (active)	-83.7% (active)	-33.8% (active)	-63.1% (active)	-85.4% (active)	-41.1% (active)	-11.1% (active)	-32.2% (active)
C/C(=C(/c1ccc(O)cc1)c1ccc(OCCN(C)C)cc1)c1ccc(Cl)cc1	56.8%	89.4%	48%	67.4%	15%	32.5%	57.8%		50.2%	-88.7% (active)	65.2%	-47.9% (active)	31.1%	30.3%	61.8%	80.9%	-18.4% (active)	-70.7% (active)	0.0711% (active)	-66.6% (active)
O=C(O)CNS(=O)(=O)c1ccc(Oc2ccc(S(=O)(=O)NCC(=O)O)cc2)cc1	101%	107%	101%	91.9%	101%	103%	94.7%		100%	109%	105%	99.1%	102%	112%	96.6%	113%	92.7%	100%	94.3%	102%
